# Bioassay records from PubChem BioAssay.
# Compounds with a hit are over-represented: about 1.7% of the library has one in this group of screens.
# MOR-DOR inv ag: inverse agonist of human OPRM1-OPRD1 heterodimerization | P35372+P41143 | cell-based MOR-DOR heterodimer luminescence, inverse agonism | inhibition, % at 9.3 µM | hit rate 0.21% among 340,000 | AID 504357; in the data active = inhibition above about 22%, passing the limit was not always enough;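 also: 0% = cells with DMSO and 100% = wells without cells with DMSO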
# Target sequence (P35372 whole entry, looked up): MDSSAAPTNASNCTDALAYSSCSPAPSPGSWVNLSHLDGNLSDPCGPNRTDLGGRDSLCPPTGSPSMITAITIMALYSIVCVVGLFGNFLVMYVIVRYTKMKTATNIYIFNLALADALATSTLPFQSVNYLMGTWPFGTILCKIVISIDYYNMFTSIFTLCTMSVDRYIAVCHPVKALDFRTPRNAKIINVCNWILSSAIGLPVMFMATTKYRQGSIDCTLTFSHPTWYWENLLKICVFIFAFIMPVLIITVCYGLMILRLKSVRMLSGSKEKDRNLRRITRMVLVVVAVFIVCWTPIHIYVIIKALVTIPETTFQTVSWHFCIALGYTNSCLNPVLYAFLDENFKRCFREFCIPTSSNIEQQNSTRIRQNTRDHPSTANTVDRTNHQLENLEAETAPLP
# Target sequence (P41143 whole entry, looked up): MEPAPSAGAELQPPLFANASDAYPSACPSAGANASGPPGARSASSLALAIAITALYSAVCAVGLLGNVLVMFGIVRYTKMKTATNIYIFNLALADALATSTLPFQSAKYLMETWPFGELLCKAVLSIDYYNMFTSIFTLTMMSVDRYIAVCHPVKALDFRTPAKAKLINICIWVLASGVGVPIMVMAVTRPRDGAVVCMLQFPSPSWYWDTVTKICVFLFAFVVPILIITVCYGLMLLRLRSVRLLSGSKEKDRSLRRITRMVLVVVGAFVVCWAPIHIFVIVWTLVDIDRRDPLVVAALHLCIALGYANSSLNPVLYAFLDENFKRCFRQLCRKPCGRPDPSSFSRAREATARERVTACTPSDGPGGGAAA
# HTR5A ag: HTR5A agonism, opioid heterodimer counter-screen | P47898 | HTR5A agonist assay, luminescence, cell-based | activation, % at 9.3 µM | hit rate 0.61% among 340,000 | AID 504692; in the data active = activation mostly above about 9.5%, no sharp cut-off; inactive = mostly below about 7.6%;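 also: 0% = cells with vehicle only and 100% = reference agonist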
# V-ATPase pHluor: regulators of yeast V-ATPase proton transport; S. cerevisiae, pHLuorin cytosolic pH fluorescence; response, % at 10 µM; hit rate 0.37% among 350,000; in the data active = response mostly above about 7.3%, no sharp cut-off; inactive = mostly below about 5.4%; also: actives read high
# HTR5A inv ag: inverse agonist of human HTR5A in OPRM1-OPRD1 counter-screen | P47898 | hit rate 0.083% among 340,000 | inhibition, % at 9.3 µM | HTR5A cell line, luminescence, inverse agonism | AID 504634; in the data active = inhibition mostly above about 23%, no sharp cut-off; inactive = mostly below about 18%;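 also: 0% = cells with DMSO and 100% = no-cell wells with DMSO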
# beta cell repl: induces beta-cell replication in MIN6 cells; proliferation, % at 10 µM; AID 2380; MIN6 cells proliferation, ATPlite luminescence, 48 h; cells starved in 0.2% serum; 100% = growth in 10% serum; hit rate 0.29% among 330,000;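 active = compounds whose signal lies at least 3.5 SD above the mean of all wells on their plate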;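 also: 0% = DMSO-treated cells in low-serum medium and 100% = 10% serum control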
# MOR-DOR ag-1: agonists of human mu-delta opioid receptor heterodimerization. cells, OPRM1-OPRD1 heterodimerization, luminescence. hit rate 0.3% among 340,000. activation, % at 9.3 µM;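 also: 0% = vehicle-treated cells and 100% = reference agonist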
# MOR-DOR ag-2: opioid heterodimer agonism, HTR5A counter-screen | U2OS counter-screen cells, complementation luminescence, 3 h | AID 504913 | shares compounds with HTR5A ag | hit rate 13% among 800 | activation, % at 9.3 µM
# HTR5A ag confirm: confirmation of human HTR5A agonists; shares compounds with HTR5A ag; HTR5A agonist cell assay, luminescence; activation, % at 9.3 µM; hit rate 17% among 800; AID 504915; in the data active = activation above about 17%;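 also: 0% = cells with vehicle only and 100% = full reference agonist response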
# Active calls of the source: *; x = no result shown. Rule as the data show it, unless noted: active = activation above about 18%; inactive = the rest.
SMILES,MOR-DOR inv ag,HTR5A ag,V-ATPase pHluor,HTR5A inv ag,beta cell repl,MOR-DOR ag-1,MOR-DOR ag-2,HTR5A ag confirm
O=C(O)c1cc(NC(=O)c2ccccc2[N+](=O)[O-])ccc1O,5.2,0.9,-5.8,-2.3,-2.9,-1.0,x,x
COc1ccc2[nH]cc(CCNS(=O)(=O)Cc3ccccc3)c2c1,9.3,22.4*,0.2,-59.8,-3.0,-1.8,1.4,4.7
CN(C)Cc1nc2ccccc2c(=O)n1Cc1nc(-c2cc3ccccc3o2)cs1,-40.9,16.9*,5.8,-49.2,-2.9,7.6,5.9,5.3
CC[C@@]12C(=O)N(c3cccc(F)c3)C(=O)N1[C@H](c1ccc(Cl)cc1)[C@@H]1C(=O)N(C3CCCCC3)C(=O)[C@@H]12,-46.8,15.3*,1.1,-10.4,-7.1,8.2,18.9*,11.2
CCOC(=O)c1ncn2c1[C@@H]1CCNC1C(=O)c1cc(OC)ccc1-2 (stereo partly drawn),0.2,1.0,-2.2,-3.4,-1.0,0.0,x,x
CC1CC(C)CN(C(=O)C2CCC(CNS(=O)(=O)c3ccccc3)CC2)C1 (stereo not drawn),-2.5,-2.2,-0.9,8.7,-4.7,0.5,x,x
N#Cc1ccc(-c2csc(-c3ccno3)n2)cc1,x,x,1.9,x,5.2,x,x,x
COc1ccc2cc(CCOC3CCCCO3)ncc2c1 (stereo not drawn),10.3,-3.4,-0.5,9.2,3.7,-1.8,x,x
CC(=O)c1cccc(NC(=O)CCC(=O)c2ccc(F)cc2)c1,15.8,0.1,1.3,-0.4,-1.0,-3.5,x,x
CCCc1cc(=O)n2nc(N3CCC(C(=O)Nc4cccc(C(C)=O)c4)CC3)sc2n1,11.1,16.8*,-6.8,8.3,-1.7,-2.2,17.6,-0.2
Cc1cc(=O)n2[nH]c(-c3ccco3)nc2n1,17.1,0.4,1.1,-24.6,2.6,-3.0,x,x
CN(C)CCCN(C(=O)CCOc1ccccc1)c1nc2ccc(F)cc2s1,7.4,17.6*,0.8,-52.1,x,-1.5,3.2,-2.4
CCOc1ccc(N2C(=O)CC(NCCc3c[nH]c4ccccc34)C2=O)cc1 (stereo not drawn),6.3,71.3*,6.2,-161.6,-0.1,-0.9,17.2,2.1
Cc1ccc2cc(CN(Cc3ccc(F)cc3)Cc3nnnn3C3CCCC3)c(=O)[nH]c2c1,-31.6,-2.6,-4.3,6.8,-3.0,5.0,x,x
Cc1ccc(S(=O)(=O)N(C)CC(=O)Nc2cccnc2)cc1,9.4,2.5,-1.0,-12.8,1.9,-1.5,x,x
O=C(NCCc1c[nH]c2ccccc12)/C(=C\c1cccnc1)NC(=O)c1ccccc1Br,10.1,21.7*,0.9,-37.0,-0.2,-1.9,0.3,2.2
COc1ccc(N(Cc2ccccc2)S(=O)(=O)c2cccc(C(=O)Nc3ccccn3)c2)cc1,14.7,18.8*,-2.3,-47.9,-4.3,-3.7,3.9,0.9
CC(=O)Nc1ccc(/C=N/NS(=O)(=O)c2cc(C)ccc2C)cc1,16.2,6.5,-3.5,-6.7,-2.9,-3.1,x,x
O=C(NCCc1c[nH]c2ccccc12)c1cc([N+](=O)[O-])cc([N+](=O)[O-])c1,-12.9,65.0*,-4.5,-252.3,-3.1,2.2,6.0,69.0*
C=CCn1c(SCC(=O)NC(=O)NCc2ccco2)nc2sc(C)c(C)c2c1=O,-83.5,16.7*,-2.2,-43.7,-2.3,14.2,-2.8,-5.2
Cc1ccc(NC(=O)C/C(N)=N/OC(=O)c2ccccc2)cc1,-48.5,15.3*,7.5,-21.1,-3.1,9.2,5.8,1.7
COc1cc(CC(NC(C)=O)C(=O)NC2CCN(S(=O)(=O)c3ccc(NC(C)=O)cc3)CC2)cc(OC)c1 (stereo not drawn),-17.1,-1.9,7.7,5.6,-3.7,2.1,x,x
O=S(=O)(Nc1cccc(-c2ccc3nncn3n2)c1)c1ccccc1F,-34.2,20.1*,-3.0,-52.4,-1.3,5.1,18.4*,12.8
Nc1ccc(-c2n[nH]c(=O)c3ccccc23)cc1N,-9.0,21.2*,6.2,-50.5,1.0,1.9,2.7,13.5
COc1ccc(C(=O)NC2CCCCCC2)cc1S(=O)(=O)Nc1ccc(Br)cc1,-3.8,14.6*,6.7,-39.0,0.5,0.8,1.4,5.4
COc1ccc(CC(=O)Nc2ccc(-c3noc(-c4ccccc4OC)n3)cc2)cc1,-18.4,22.9*,-1.1,-58.2,-1.7,3.5,221.0*,-5.9
